# Laboratory results taken from PubChem BioAssay (NCATS).
# Activity calls are given as the source filed them. The rule behind the calls is not given here.
# Key:
# [1] = Immunotoxin (HA22) sensitization/mitigation study. Vehicle arm (PBS) (AID 1159510)
# [2] = Immunotoxin (SS1P) sensitization/mitigation study. Vehicle arm (DMEM) (AID 1159513)
# Potency is the fitted concentration of half-maximal effect.
Structure (SMILES),Potency [1],Potency [2]
CCN1CCN(CC(=O)Nc2ccc(-c3cccc4c(=O)cc(N5CCOCC5)oc34)c3sc4ccccc4c23)CC1,0.935 µM (active),1.66 µM (active)
COc1cc2nccc(Oc3ccc(NC(=O)Nc4cc(C)on4)c(Cl)c3)c2cc1OC,18.7 µM (active),
CC1(C)CCC(c2ccc(Cl)cc2)=C(CN2CCN(c3ccc(C(=O)NS(=O)(=O)c4ccc(N[C@H](CCN5CCOCC5)CSc5ccccc5)c(S(=O)(=O)C(F)(F)F)c4)cc3)CC2)C1,0.332 µM (active),
CC(=O)Nc1ccc([C@H](C)C(=O)Nc2ncc(C(C)C)s2)cc1,0.296 µM (active),0.662 µM (active)
CCN(CC)CCCCNc1ncc2cc(-c3cc(OC)cc(OC)c3)c(NC(=O)NC(C)(C)C)nc2n1,20.9 µM (active),20.9 µM (active)
COc1cc2c(Oc3ccc(NC(=O)C4(C(=O)Nc5ccc(F)cc5)CC4)cc3F)ccnc2cc1OCCCN1CCOCC1,16.6 µM (active),16.6 µM (active)
O=C(OCC#CCSc1nnc(-c2ccc3ccccc3c2)o1)c1cc2ccccc2s1,inactive,inactive
CC(C)c1ccc2c(c1)c(SC(C)(C)C)c(CC(C)(C)C(=O)O)n2Cc1ccc(Cl)cc1,13.2 µM (active),11.8 µM (active)
Cc1cccc(C#Cc2ccccc2)n1,inactive,inactive
COCCNCCCn1c(C(=O)CF)c(-c2ccc(C)cc2)c2c(N)ncnc21,inactive,inactive
OCCn1cc(-c2cnc3nnn(Cc4ccc5ncccc5c4)c3n2)cn1,inactive,inactive
C[C@@H](O[C@H]1OCCN(Cc2n[nH]c(=O)[nH]2)[C@@H]1c1ccc(F)cc1)c1cc(C(F)(F)F)cc(C(F)(F)F)c1,14.8 µM (active),18.7 µM (active)
